Only some compounds are listed: those with a hit (about 1.8% of all), similar ones and a draw of the others.
F508del corr: correctors of CFTR F508del function in bronchial epithelial cells; 350,000 compounds, 0.36% hits; CFBE cells, YFP halide quenching; stimulated with forskolin plus potentiator P3; % fluorescence drop versus neutral controls; AID 720511; activity (quench increase), % at 7.58 µM;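 active = mean added fluorescence quench of at least 8% versus neutral control, with both replicates also reaching 8%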;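 note: cells transiently co-express mutant CFTR-F508del with the halide-sensitive YFP; corrector assay measuring rescue of mutant channel to the surface after 24 h compound exposure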
GSIS activator: GLuc luminescence reporter in INS-1E cells, primary screen for activators of glucose-dependent secretion of insulin; INS-1E GLuc reporter insulin secretion, 2-3 h; activation, % at 16.6 µM; 370,000 compounds, 0.61% hits; AID 743287;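 active = lowest replicate activation of at least 40%, so every replicate reaches that level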
RAD52 anneal inh: inhibitors of human RAD52 DNA annealing | P43351 | recombinant RAD52 DNA annealing, FRET fluorescence | inhibition, % at 18.7 µM | 360,000 compounds, 0.46% hits | AID 651710;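 active = every replicate showing at least 50% inhibition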
Target sequence (P43351 whole entry, looked up): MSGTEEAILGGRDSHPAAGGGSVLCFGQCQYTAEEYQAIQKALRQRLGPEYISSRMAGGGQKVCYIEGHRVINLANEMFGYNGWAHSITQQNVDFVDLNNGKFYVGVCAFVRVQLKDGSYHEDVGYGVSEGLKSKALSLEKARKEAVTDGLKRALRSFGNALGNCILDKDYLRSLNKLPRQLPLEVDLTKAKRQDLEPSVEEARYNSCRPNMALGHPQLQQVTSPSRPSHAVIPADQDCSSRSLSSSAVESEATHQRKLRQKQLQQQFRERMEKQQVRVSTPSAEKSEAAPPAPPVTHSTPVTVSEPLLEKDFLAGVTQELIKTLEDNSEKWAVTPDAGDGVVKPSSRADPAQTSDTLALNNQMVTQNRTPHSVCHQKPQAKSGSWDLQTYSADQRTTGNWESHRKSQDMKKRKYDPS
LGR2 inh: inhibitors of bursicon-induced Drosophila LGR2 receptor cAMP signaling. HEK293 LGR2, CRE-luciferase, bursicon-stimulated, 4 h. inhibition, % at 9.99 µM. 380,000 compounds, 0.35% hits;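 active = drop in luminescence signal, shown as inhibition above about 50% in the replicate tests, limit read from the data, passing the limit was not always enough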;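 note: agonist challenge used bursicon conditioned medium at about half maximal strength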
EWS-Fli block: inhibitors of EWS/Fli oncoprotein transcriptional activity; inhibition, % at 12.6 µM; 350,000 compounds, 0.67% hits; A673 NR0B1-luciferase reporter, viability-normalised;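 active = mean inhibition of at least 50% after viability correction, with every replicate also passing that limit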;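 note: firefly luciferase signal divided by Alamar Blue viability fluorescence both relative to DMSO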
RAD54 branch: inhibitors of human RAD54 branch migration | 360,000 compounds, 0.14% hits | inhibition, % at 10.4 µM | RAD54 Holliday junction branch migration, FAM/BHQ fluorescence;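 active = mean normalized replicate activity at least 40 and at least half of replicates scoring 40 or more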;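 note: inhibitors cause a drop in the FAM fluorescence signal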
Numbers stand for hits; - = inactive; ? = inconclusive; . = no result shown.

SMILES | F508del corr | GSIS activator | RAD52 anneal inh | LGR2 inh | EWS-Fli block | RAD54 branch
COc1ccc(S(=O)(=O)NCc2ccccn2)cc1NC(=O)c1ccccc1C | - | - | - | - | 60 | -
CCC[C@@H](CN1CCC[C@H]1CN1C(N)=NC[C@@H]1Cc1ccccc1)N1C[C@@H](Cc2ccccc2)N(CCc2ccc(Cl)c(Cl)c2)C1=N | - | - | 56.1 | - | - | -
Cc1ncc(CO)c(/C=N/Nc2ccc(C(F)(F)F)cn2)c1O | 12.3 | - | - | - | - | -
COc1nc(N)nc(NC(=O)c2cccs2)c1N=O | 11.2 | - | - | - | - | -
C/C=C/c1ccc(C2[C@H]3CNC[C@@H]2N3S(=O)(=O)c2ccccc2C)cc1 (some centres undefined) | - | - | - | - | . | .
CC(C)NC(=O)N(C)C[C@@H]1Oc2cc(-c3cccnc3)ccc2S(=O)(=O)N([C@H](C)CO)C[C@H]1C | - | - | - | - | - | -
COc1ccc(/C=N/NC(=O)c2cccc(NC(C)=O)c2)c(OC)c1 | - | - | - | - | - | .
COc1ccccc1C#Cc1ccc([C@H]2[C@H](C#N)N(C(=O)C3CC3)[C@H]2CO)cc1 | - | - | - | - | - | -
CCOc1ccc(C(=O)NC(=S)Nc2ccc(N3CCCCC3)cc2)cc1[N+](=O)[O-] | - | - | - | - | - | .
CCCNc1c(NS(=O)(=O)c2cccc(C#N)c2)c(=O)oc2ccccc12 | - | 56.0 | - | - | - | -
CCCN(C)C[C@@H]1Oc2ncc(C#Cc3ccccc3OC)cc2C(=O)N([C@H](C)CO)C[C@@H]1C | - | . | 57 | . | - | -
CCOc1cnn(-c2cc(Oc3ccc(C)cc3)ncn2)c(=O)c1Cl | . | - | . | - | . | -
COc1cccc(N=Nc2ccc3cccnc3c2O)c1 | 8.3 | - | - | - | - | -
O=C(COC(=O)C1COc2ccccc2O1)NC(=O)NC1CCCCC1 (centres undefined) | . | . | . | . | . | -
CC(C)(C)NCC(=Cc1ccccc1)C(=O)c1ccccc1 | - | - | - | 72.5 | 56.6 | .
CCN(c1ccccc1)S(=O)(=O)c1ccc(Oc2ccc(C(C)=O)cc2OC)nc1 | - | . | - | . | - | -
Cc1ccc(/C=C2/NC(=O)N(Cc3ccc(Br)cc3)C2=O)o1 | . | 57 | . | - | . | -
CCOC(=O)C(=O)/C(C#N)=C/Nc1ccccc1 | . | . | . | . | . | -
O=C(N/N=C/c1cc(Cl)ccc1O)c1ccc(Br)cc1 | . | 41.2 | . | - | . | .
COc1cc(/C=C/C(=O)c2ccc([N+](=O)[O-])o2)ccc1O | - | - | - | - | 55.3 | -
COC(=O)c1cn(NC(=O)c2cc([N+](=O)[O-])ccc2F)c(=O)c2ccccc12 | 8.7 | - | - | - | - | .
COc1ccc(S(=O)(=O)N2CCOC23CCN(C(=O)c2ccccc2Br)CC3)cc1 | - | - | - | - | . | -
COc1cc(/C=N/NC(=O)C(C)n2nnc3ccccc32)ccc1O (centres undefined) | . | 53 | . | - | . | -
CCOc1ccc(S(=O)(=O)N2CCN=C2c2ccccc2)cc1 | - | - | - | - | 55 | -
Cc1ccc(C(=O)Nc2nc3ccccc3[nH]2)cc1 | - | - | - | 89.1 | 77.5 | -
SMILES | F508del corr | GSIS activator | RAD52 anneal inh | LGR2 inh | EWS-Fli block | RAD54 branch
CCC(C)NC(=O)CN(c1ccc(OC)cc1)S(=O)(=O)c1ccc(NC(C)=O)cc1 (centres undefined) | . | . | . | . | . | -
CN(C)CCCN(C(=O)COc1ccc(Cl)cc1)c1nc2cc3c(cc2s1)OCO3 | - | - | - | - | 61 | -
O=c1cc(-c2ccccc2)oc2c1ccc1ccccc12 | - | - | - | - | - | .
CO[C@@H]1CN(C)C(=O)c2cc(NC(=O)C3CC3)ccc2OC[C@H](C)N(CCc2ccccc2)C[C@@H]1C | - | - | . | - | - | -
c1ccc(Cn2ncc3c(N4CCN(C(c5ccccc5)c5ccccc5)CC4)ncnc32)cc1 | - | - | - | - | - | -
CCOC(=O)c1ccc(NC(=O)CC2S/C(=N/N=C/c3c[nH]c4ccccc34)NC2=O)cc1 (centres undefined) | . | - | . | - | . | .
COc1ccc(CCNC(=O)CCn2c(=O)c3cccn3c3cccnc32)cc1OC | - | 65 | - | - | . | -
COc1ccc(NC(=O)CN(C)S(=O)(=O)c2ccc3c(c2)CC(C)N3C(C)=O)c(OC)c1 (centres undefined) | - | - | - | - | . | -
COc1ccc(OCC(=O)NNC(=O)CCc2ccccc2)cc1 | 9.8 | - | - | - | - | -
Cc1nc(NS(=O)(=O)c2ccccc2)sc1NC(=O)OC(C)C | . | . | . | . | . | -
O=C(C[C@@H]1CC[C@H]2[C@@H](COC[C@H](O)CN2Cc2cccc(Cl)c2)O1)N1CCCCC1 | - | - | - | - | - | -
O=C(NC1CCCC1)[C@H]1N[C@H]2c3ccc(-c4cccc(F)c4)c(=O)n3C[C@H]2[C@@H]1CO | - | - | 58 | - | - | .
C[C@H](CO)N1C[C@H](C)[C@@H](CN(C)C)Oc2c(NS(=O)(=O)c3ccc(Cl)cc3)cccc2C1=O | - | - | - | - | - | -
COC(=O)C1=C(C)N(Cc2ccccc2C(F)(F)F)C(=NCc2ccc3c(c2)OCO3)NC1c1ccc(F)cc1 (centres undefined) | - | . | - | - | - | .
CS(=O)(=O)c1cnc(-c2ccccc2)nc1Oc1ccc(F)cc1 | . | 65 | . | - | . | .
COc1ccc(-c2noc(-c3ccccc3-c3ccccc3)n2)cc1 | . | . | . | . | . | -
COc1ccc(C(=O)N2c3ccccc3C=CC2C#N)cc1 (centres undefined) | - | - | - | - | - | .
O=C(N1CCN(c2ccccn2)CC1)N1c2ccccc2Sc2ccccc21 | . | . | . | . | . | -
O=C(NCCc1ccccc1)C(=O)N/N=C/c1ccccc1C(F)(F)F | - | - | - | - | - | .
Cc1cc(C)c2c(C)c(C(=O)NCc3ccc(S(N)(=O)=O)cc3)oc2c1 | - | - | - | . | - | -
COC(=O)[C@]12C[C@H](CC(=O)NCCc3ccccc3OC)C(=O)N(CCC3=CCCCC3)C1=C[C@H](C(C)(C)C)O[C@@H]2C | - | 40.9 | - | - | - | .
NC(c1ccccc1)c1csc(Nc2ccc(C(=O)NCCO)cc2)n1 (centres undefined) | - | - | - | - | - | -
COc1ccc(CN(C)C[C@H]2OCCCC[C@H](C)Oc3ccc(NC(=O)Nc4ccc(C(F)(F)F)cc4)cc3C(=O)N([C@H](C)CO)C[C@H]2C)cc1 | 8.7 | - | - | . | ? | -
Cc1ccc(-c2csc(Cc3nc(-c4cc5ccccc5oc4=O)cs3)n2)cc1 | - | - | - | - | - | -
O=C(NCC[C@H]1CC[C@H](NS(=O)(=O)c2ccccc2)[C@H](CO)O1)c1ccc2c(c1)OCO2 | - | - | - | - | - | -
CCCNC(=O)c1ccc2snnc2c1 | . | - | . | - | . | -

Source: PubChem (Broad Institute)
